Source: PubChem BioAssay (Tox21)
Results filed as inconclusive are left out. Active and inactive are the calls of the source. Unless noted, the call rests on the fitted dose curve; in most records, active means well fitted curve in the direction sought with a large enough effect in the repeat runs; inconclusive means weak or mixed curves; inactive means no such curve, though single readings can be large; an effect the other way counts as inactive or inconclusive.

Experiments:
[1] = qHTS assay for small molecule agonists of the p53 signaling pathway (AID 651631; calls by dose curve; further: nearly all actives have a fitted effect of over 15% in size)
Procedure, shortened: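 p53RE-bla HCT-116 cells; compounds 16 h, 37 °C; LiveBLAzer B/G FRET substrate 2 h RT; fluorescence intensity read-out, qHTS format.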

[2] = qHTS assay for small molecules that induce genotoxicity in human embryonic kidney cells expressing luciferase-tagged ATAD5 (AID 651632); further: nearly all actives have a fitted effect of over 15% in size
Procedure, shortened: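 Luminescence read-out: after 16 hr compound exposure at 37C, ATAD5-luciferase HEK293T cells received Amplite, 30 min RT, then CCD imaging. A rise in signal marks genotoxic stress.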

[3] = qHTS assay for small molecule agonists of the p53 signaling pathway - cell viability (AID 651633; calls by dose curve;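 further: p53RE-bla HCT reporter cells with a stable beta-lactamase p53 reporter; series mostly up to about 83 µM; nearly all actives have a fitted effect of over 30% in size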)
Procedure, shortened: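 Viability counter-read: CellTiter-Glo luminescence (30 min, room temperature) in the same p53RE-bla plates. These plates had been exposed to compounds for 16 h at 37 C.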

[4] = qHTS assay for small molecule disruptors of the mitochondrial membrane potential - cell viability (AID 720634; calls by dose curve;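 further: human HepG2 liver cancer cells; series mostly up to about 83 µM; nearly all actives have a fitted effect of over 20% in size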)
Procedure, shortened: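 Luminescence from CellTiter-Glo (ATP content) gave viability in HepG2 cells, read in the same wells as the MMP dye assay after 1 hr compound exposure at 37 C.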

[5] = qHTS assay to test for compound auto fluorescence at 590 nm (red) in HepG2 cells (AID 720674)
Procedure, shortened: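 We screened compounds on adherent HepG2 cells, incubating them for an hour at 37 C in 5% CO2 before reading emission at 590 nm under 540 nm excitation; values reflect equivalence to Rose Bengal sodium fluorescence.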

[6] = qHTS assay to test for compound auto fluorescence at 535 nm (green) in HepG2 cells (AID 720675)
[7] = qHTS assay to test for compound auto fluorescence at 460 nm (blue) in HEK293 cells (AID 720678)
Procedure, shortened: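 Blue-channel (Ex/Em 405/460 nm) intensity measured in HEK293 cultures after overnight compound exposure at 37C; signal expressed relative to triamterene. Cells plated 2,000 per well in 10% dialyzed FBS medium and allowed 4-5 hr to attach.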

[8] = qHTS assay to test for compound auto fluorescence at 590 nm (red) in HEK293 cells (AID 720679)
Procedure, shortened: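 Red-channel autofluorescence (Ex/Em 540/590 nm; Rose Bengal sodium reference) was measured after overnight 37C, 5% CO2 exposure of attached HEK293 cells, 2,000 per well in medium with 10% dialyzed FBS.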

[9] = qHTS assay to test for compound auto fluorescence at 535 nm (green) in HEK293 cells (AID 720680)
[10] = qHTS assay to test for compound auto fluorescence at 460 nm (blue) in HEK293 cell free culture (AID 720681)
Procedure, shortened: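 Blue fluorescence (Ex 405/Em 460 nm, triamterene-equivalent) was read immediately after pin transfer of compound or DMSO into medium (DMEM, 10% FBS) without cells.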

[11] = qHTS assay to test for compound auto fluorescence at 535 nm (green) in HEK293 cell free culture (AID 720682)
Procedure, shortened: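 Cell-free medium (DMEM, 10% FBS) receives compound or DMSO by pintool. Plate read directly at Ex 485/Em 535 nm. Signal converted to fluorescein equivalency.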

[12] = qHTS assay to test for compound auto fluorescence at 590 nm (red) in HEK293 cell free culture (AID 720683)
Procedure, shortened: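 Red-channel autofluorescence of compounds in culture medium (DMEM, 10% FBS), no cells, measured at 540/590 nm. Rose Bengal sodium is the reference fluorophore for equivalence.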

[13] = qHTS assay to test for compound auto fluorescence at 590 nm (red) in HepG2 cell free culture (AID 720684)
Procedure, shortened: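 No cells present: MEM + 10% FBS only. Compound pinned in, red label read (540/590 nm). Activity = fluorescence equivalent to Rose Bengal sodium.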

[14] = qHTS assay to test for compound auto fluorescence at 460 nm (blue) in HepG2 cell free culture (AID 720685)
Procedure, shortened: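 Cell-free plates of MEM plus 10% FBS received 23 nL compound or DMSO vehicle; blue-channel (405/460 nm) intensity scored against triamterene as reference fluorophore.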

[15] = qHTS assay to test for compound auto fluorescence at 535 nm (green) in HepG2 cell free culture (AID 720686)
[16] = qHTS assay to test for compound auto fluorescence at 460 nm (blue) in HepG2 cells (AID 720687)
Procedure, shortened: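 Blue-channel autofluorescence (Ex/Em 405/460 nm, triamterene-equivalent) was measured after 1 hr compound exposure at 37 C, 5% CO2. Cells were HepG2, plated overnight at 37 C in MEM plus 10% FBS.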

[17] = molecular target: Glucocorticoid receptor (Homo sapiens) (UniProt P04150); test: qHTS assay to identify small molecule agonists of the glucocorticoid receptor (GR) signaling pathway (AID 720691; active means well fitted activation curve with a large enough effect in the signal ratio in the repeat runs, not every such curve was filed as active; the % refers to the signal ratio)
Sequence of Glucocorticoid receptor (Homo sapiens) (P04150 whole entry, looked up): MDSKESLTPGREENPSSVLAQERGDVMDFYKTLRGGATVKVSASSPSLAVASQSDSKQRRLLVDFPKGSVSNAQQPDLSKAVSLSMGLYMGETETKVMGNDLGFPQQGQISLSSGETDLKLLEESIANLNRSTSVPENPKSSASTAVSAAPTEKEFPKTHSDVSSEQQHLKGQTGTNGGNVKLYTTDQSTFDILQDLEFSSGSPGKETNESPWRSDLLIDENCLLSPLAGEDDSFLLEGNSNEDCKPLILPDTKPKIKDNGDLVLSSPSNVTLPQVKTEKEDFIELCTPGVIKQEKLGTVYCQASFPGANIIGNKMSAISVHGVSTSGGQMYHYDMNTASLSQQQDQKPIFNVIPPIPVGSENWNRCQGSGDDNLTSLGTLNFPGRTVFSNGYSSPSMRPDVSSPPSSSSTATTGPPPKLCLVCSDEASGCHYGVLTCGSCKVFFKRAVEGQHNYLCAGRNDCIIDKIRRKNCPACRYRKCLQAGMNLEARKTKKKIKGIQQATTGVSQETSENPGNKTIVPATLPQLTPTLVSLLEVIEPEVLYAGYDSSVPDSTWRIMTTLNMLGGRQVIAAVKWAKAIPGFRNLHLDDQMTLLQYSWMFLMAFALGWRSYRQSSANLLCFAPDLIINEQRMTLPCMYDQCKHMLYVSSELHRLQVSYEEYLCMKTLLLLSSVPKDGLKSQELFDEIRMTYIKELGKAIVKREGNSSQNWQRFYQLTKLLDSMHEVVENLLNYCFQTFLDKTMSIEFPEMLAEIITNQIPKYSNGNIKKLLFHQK
Procedure, shortened: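 HeLa GR-bla reporter line; cells pre-incubated 4 h, compound in DMSO 18 h at 37 C; LiveBLAzer B/G FRET substrate 2 h RT; fluorescence intensity read-out.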

[18] = molecular target: Glucocorticoid receptor (Homo sapiens) (UniProt P04150); test: qHTS assay to identify small molecule antagonists of the glucocorticoid receptor (GR) signaling pathway (AID 720692; active means well fitted inhibition curve with a large enough effect in the signal ratio in the repeat runs, not every such curve was filed as active; the % refers to the signal ratio; further: potency means the concentration at half of the fitted maximal effect)
Procedure, shortened: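 Read-out: beta-lactamase FRET substrate fluorescence, 2 h at room temperature, in HeLa cells stably carrying a GRE-driven bla reporter. Compounds were co-incubated with 5 nM dexamethasone agonist (final) for 18 h at 37 C.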

[19] = qHTS assay for small molecule disruptors of the mitochondrial membrane potential (AID 720635); further: potency means the concentration at half of the fitted maximal effect
Procedure, shortened: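 Mitochondrial membrane potential tracked with Mito-MPS dye, red aggregates (ex 540/em 590 nm) against green monomers (ex 490/em 535 nm). Compound treatment 1 hr at 37C, dye 30 min in HepG2.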

[20] = qHTS assay for small molecules that induce genotoxicity in human embryonic kidney cells expressing luciferase-tagged ATAD5 - cell viability (AID 651634; calls by dose curve; further: nearly all actives have a fitted effect of over 25% in size)
Procedure, shortened: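 HEK293T ATAD5-luc cells, 2,000/well; compound 15.5 hr, 37C/5% CO2; CellTiter-Fluor 30 min, 37C; fluorescence read.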
On the % scale 0 is the no-effect control and ±100 the full control effect.

C[C@@H]1[C@H](O)[C@@H](C)/C=C/C=C\C=C\C=C\C=C\C=C\C=C\[C@H](O[C@@H]2O[C@H](C)[C@@H](O)[C@H](N)[C@@H]2O)C[C@@H]2O[C@](O)(C[C@@H](O)C[C@@H](O)[C@H](O)CC[C@@H](O)C[C@@H](O)CC(=O)O[C@H]1C)C[C@H](O)[C@H]2C(=O)O (stereo in doubt)
active: Potency [18] 49 µM
inactive: Potency [1] | Potency [2] | Potency [3] | outcome [4] | outcome [5] | outcome [6] | Potency [7] | outcome [8] | outcome [9] | Potency [10] | outcome [11] | outcome [12] | outcome [13] | Potency [14] | outcome [15] | Potency [16] | Potency [17]

NC(=O)CCCCC(N)=O
inactive: Potency [1] | Potency [2] | Potency [3] | outcome [4] | outcome [5] | outcome [6] | Potency [7] | outcome [8] | outcome [9] | Potency [10] | outcome [11] | outcome [12] | Potency [14] | outcome [15] | Potency [16] | Potency [17]

O=S(=O)(Cl)c1c(Cl)cccc1Cl
inactive: Potency [1] | Potency [2] | Potency [3] | outcome [4] | Potency [19] | outcome [5] | Potency [7] | outcome [8] | Potency [10] | outcome [11] | outcome [12] | outcome [13] | Potency [14] | outcome [15] | Potency [16] | Potency [17] | Potency [18]

CC[C@@H](CO)NCCN[C@@H](CC)CO
inactive: Potency [1] | Potency [3] | Potency [20] | outcome [4] | Potency [19] | fluorescence, relative to Rose Bengal [5] -0.504% [at 18.6 µM] | fluorescence, % of fluorescein control [6] 0.0308% [at 18.6 µM] | fluorescence, % of triamterene [7] 0.0077% [at 18.6 µM] | fluorescence, % of fluorescein [9] -0.0101% [at 18.6 µM] | fluorescence, % of fluorescent control [10] 0.0181% [at 18.6 µM] | activity change [11] 0.014% [at 18.6 µM] | fluorescence, % of fluorescent control [12] 0.0179% [at 18.6 µM] | fluorescence, % of Rose Bengal [13] 0.0051% [at 18.6 µM] | fluorescence, % of fluorescent control [14] 0.0488% [at 18.6 µM] | fluorescence, % of fluorescein control [15] 0.0013% [at 18.6 µM] | fluorescence, % of fluorescent control [16] -0.0204% [at 18.6 µM]

O=C(O)c1cccc(C[C@@H]2COc3ccc(OCc4nc5cc(F)ccc5s4)cc3[C@@H]2O)c1
active: Potency [19] 54.5 µM
inactive: Potency [2] | Potency [3] | Potency [20] | outcome [4] | outcome [5] | outcome [6] | Potency [7] | outcome [8] | outcome [9] | Potency [10] | outcome [11] | outcome [12] | outcome [13] | Potency [14] | outcome [15] | Potency [16] | Potency [17]

CC1CCCO1 (configuration not stated)
inactive: Potency [1] | Potency [3] | outcome [4] | outcome [5] | outcome [6] | Potency [7] | outcome [9] | Potency [10] | outcome [11] | outcome [12] | outcome [13] | Potency [14] | outcome [15] | Potency [16]

CC1C(C)(C)C2=C(C(=O)CCC2)C1(C)C (configuration not stated)
inactive: Potency [1] | Potency [2] | Potency [3] | outcome [4] | outcome [5] | Potency [7] | outcome [8] | outcome [9] | Potency [10] | outcome [11] | outcome [12] | outcome [13] | Potency [14] | outcome [15] | Potency [16] | Potency [17] | Potency [18]

O=[N+]([O-])C1(Br)COCOC1
active: Potency [19] 48.6 µM
inactive: Potency [1] | Potency [2] | Potency [3] | outcome [5] | outcome [6] | Potency [7] | outcome [8] | outcome [9] | Potency [10] | outcome [11] | outcome [12] | outcome [13] | Potency [14] | outcome [15] | Potency [16]
